Assay outcomes (PubChem BioAssay)
Only some compounds are listed: those with a hit (about 3.9% of all), similar ones and a draw of the others.
WT yeast gro inh: growth inhibition of WT yeast, mitochondrial fusion screen | 190,000 compounds, 2.1% hits | mitochondrial fusion phenotypic screen, WT strain | inhibition, % at 10 µM; in the data active = inhibition above about 58%; tested in S. cerevisiae
Rtt109 Vps75: blocks Candida albicans Rtt109/Vps75 acetyltransferase activity; purified Rtt109/Vps75, ThioGlo CoA-SH fluorescence, 4 h; inhibition, % at 34.9 µM; Q5AAJ8; 330,000 compounds, 0.16% hits;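 active = inhibition of at least 50% in every replicate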
Target sequence (Q5AAJ8 whole entry, looked up): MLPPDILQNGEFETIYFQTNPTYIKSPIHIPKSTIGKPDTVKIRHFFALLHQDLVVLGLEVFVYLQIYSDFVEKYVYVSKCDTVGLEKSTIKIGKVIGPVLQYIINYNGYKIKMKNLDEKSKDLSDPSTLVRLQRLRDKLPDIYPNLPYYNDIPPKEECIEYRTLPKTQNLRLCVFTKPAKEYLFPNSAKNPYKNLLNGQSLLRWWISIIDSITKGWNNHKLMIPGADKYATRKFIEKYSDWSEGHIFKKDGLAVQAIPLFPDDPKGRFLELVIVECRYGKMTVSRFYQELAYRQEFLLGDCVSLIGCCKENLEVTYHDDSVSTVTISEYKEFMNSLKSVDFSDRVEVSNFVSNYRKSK
PHOSPHO1 inh: inhibitors of human PHOSPHO1 phosphatase | recombinant PHOSPHO1, absorbance phosphatase assay | inhibition, % at 13.3 µM | 290,000 compounds, 1.1% hits | AID 1565; in the data active = inhibition above about 60%
Target sequence (Q8TCT1 whole entry, looked up): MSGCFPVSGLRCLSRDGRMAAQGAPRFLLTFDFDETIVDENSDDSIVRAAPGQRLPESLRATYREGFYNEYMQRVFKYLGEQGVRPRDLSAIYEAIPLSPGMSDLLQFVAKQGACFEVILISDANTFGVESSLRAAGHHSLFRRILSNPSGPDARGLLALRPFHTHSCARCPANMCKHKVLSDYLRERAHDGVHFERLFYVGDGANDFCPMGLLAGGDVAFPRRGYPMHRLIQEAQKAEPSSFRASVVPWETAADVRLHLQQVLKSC
TPT1 inh: C. albicans TPT1 enzyme inhibition. inhibition, % at 5 µM. 300,000 compounds, 0.81% hits. recombinant caTPT1, FP RNA substrate dephosphorylation;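 active = inhibition above the mean of all tested compounds plus 3 SD, set per screening campaign, cut at about 24% in these data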;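 note: plate controls were DMSO alone for no effect and ferristatin control at 100 nM for full effect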
Platelet DG rel: modulates dense granule release in human platelets | human platelet-rich plasma, SFLLRN dense granule ATP release, luminescence | inhibition, %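 (compounds screened at 7.5 µM in platelet-rich plasma)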 | 300,000 compounds, 0.22% hits | AID 1663;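 active = mean replicate score, as percent of positive control, at or above 50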
SKKanGAS inh: blocks kanamycin growth of S. pyogenes SKKanGAS strain; 300,000 compounds, 1.3% hits; inhibition, % at 7.5 µM; BacTiter-Glo, 6 h;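 active = mean replicate score, as percent of positive control median, at least 50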;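 note: strain carries kanamycin resistance gene driven by streptokinase promoter and grows in 40 µg/ml kanamycin; loss of luminescence reflects streptokinase promoter inhibition or plain growth inhibition; 0% = median of DMSO wells and 100% = positive control at its reference dose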
caTPT1 confirm: confirmation of Candida albicans TPT1 inhibitors | shares compounds with TPT1 inh | recombinant caTPT1, fluorescence polarization, RNase T1 coupled | inhibition, % at 5 µM | 2,400 compounds, 74% hits | AID 2149;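 active = inhibition above the primary screen limit, the mean inhibition of all tested compounds plus 3 SD, cut at about 25% in these data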
RNase T1 counter: blocks Aspergillus oryzae RNase T1, a TPT1 counter-screen | shares compounds with TPT1 inh | RNase T1 cleavage, fluorescence polarization, 1536-well | inhibition, % at 5 µM | 2,400 compounds, 83% hits | AID 2153;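 active = inhibition above the solvent-only control well mean plus 3 SD, limit set per screening run, cut at about 23% in these data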;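 note: plate controls were DMSO wells with enzyme for no effect and wells without RNase T1 for full effect; inhibitors block cleavage so intact labeled substrate keeps polarization high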
Numbers without * were called inactive.

Screening Cc1ccsc1C1Nc2ccccc2C(=O)N1O (centres undefined) returned WT yeast gro inh -12.1, Rtt109 Vps75 8.3, PHOSPHO1 inh -5.0, TPT1 inh 0.3, Platelet DG rel -9.8 and SKKanGAS inh -6.8.
For CCOc1ccccc1NC(=O)c1sc2nc(C)nc(N3CCOCC3)c2c1C the results were Rtt109 Vps75 -14.4, PHOSPHO1 inh 35.0, TPT1 inh 0.9, Platelet DG rel 5.0 and SKKanGAS inh 8.7.
CC(SCc1nc2sc3c(c2c(=O)[nH]1)CCCC3)C(=O)Nc1ccccn1 (centres undefined) was read as Rtt109 Vps75 -7.6, TPT1 inh 32.5*, Platelet DG rel -8.8, SKKanGAS inh -1.8, caTPT1 confirm 38.8* and RNase T1 counter 50.3*.
For CN1CCN(S(=O)(=O)c2ccc(N3CCN(S(=O)(=O)/C=C/c4ccccc4)CC3)nc2)CC1 the results were WT yeast gro inh 9.9, Rtt109 Vps75 -13.6, PHOSPHO1 inh 11.4, TPT1 inh 0.1, Platelet DG rel -1.6 and SKKanGAS inh 0.4.
Screening O=C(COC(=O)c1ccc(F)cc1Cl)NC(=O)NC1CCCC1 returned Rtt109 Vps75 -0.9.
Screening Cc1c(C(=O)N/N=C/c2ccc(O)c(Br)c2)sc(N)c1C#N returned WT yeast gro inh -5.4, Rtt109 Vps75 -1.8, PHOSPHO1 inh 5.9, TPT1 inh 27.1*, caTPT1 confirm 16.6 and RNase T1 counter 23.8*.
`O=C(C(=O)N1CCN(c2ccc([N+](=O)[O-])cc2)CC1)c1cn(CC(=O)N2CCOCC2)c2ccccc12` gave Rtt109 Vps75 -0.1, PHOSPHO1 inh 38.1, TPT1 inh 0.3, Platelet DG rel 13.9 and SKKanGAS inh -4.2.
`O=C(Nc1cc(S(=O)(=O)N2CCOCC2)ccc1Cl)c1ccc(=O)[nH]c1` gave Rtt109 Vps75 -10.5.
Screening CN(C)S(=O)(=O)c1cccc(NC(=S)N/N=C/c2cc(Br)ccc2O)c1 returned Rtt109 Vps75 7.4, PHOSPHO1 inh -0.3, TPT1 inh 25.1*, Platelet DG rel 2.0, SKKanGAS inh 107.0*, caTPT1 confirm 53.2* and RNase T1 counter 59.3*.
c1ccc(Sc2cccc3ccccc23)c(CNC2=NCCN2)c1 was read as WT yeast gro inh 67.3, Rtt109 Vps75 8.9, PHOSPHO1 inh -0.5, TPT1 inh 0.3, Platelet DG rel -10.6 and SKKanGAS inh 4.0.
For CCc1ccc(CNC(=O)c2ccc(NC(=O)C3=CSCCO3)cc2)cc1 the results were Rtt109 Vps75 1.2, PHOSPHO1 inh 48.8, TPT1 inh 0.8, Platelet DG rel 7.8 and SKKanGAS inh 5.9.
Screening Oc1ccc(N=Nc2nc(-c3ccccc3)c(-c3ccccc3)[nH]2)cc1 returned WT yeast gro inh 92.3*, Rtt109 Vps75 -3.9, PHOSPHO1 inh 17.2, TPT1 inh 31.0*, Platelet DG rel 0.3, SKKanGAS inh 30.9, caTPT1 confirm 42.4* and RNase T1 counter 55.2*.
COc1ccccc1NS(=O)(=O)c1cc([N+](=O)[O-])ccc1N/N=C/c1c(C)[nH]c2ccccc12 was read as WT yeast gro inh 17.6, Rtt109 Vps75 -12.2, PHOSPHO1 inh 10.7, TPT1 inh 101.2*, Platelet DG rel -3.0, SKKanGAS inh 30.8, caTPT1 confirm 103.8* and RNase T1 counter 106.9*.
`CN(C)c1ccc(/C=C(\NC(=O)c2ccccc2)C(=O)NCCN2CCOCC2)cc1` gave Rtt109 Vps75 3.0, PHOSPHO1 inh -114.0, TPT1 inh 28.5*, Platelet DG rel 8.5, SKKanGAS inh 1.5, caTPT1 confirm 17.4 and RNase T1 counter 22.6*.
For NC(=O)N/N=C/c1ccc(N2CCOCC2)s1 the results were WT yeast gro inh -3.1, Rtt109 Vps75 -9.5, PHOSPHO1 inh -0.9, TPT1 inh 81.0*, Platelet DG rel 8.0, SKKanGAS inh 4.4, caTPT1 confirm 123.2* and RNase T1 counter 129.8*.
CC(=O)C1=C(C)NC(SCC(=O)c2ccc(-c3ccccc3)cc2)=C(C#N)C1c1cccnc1 (centres undefined) was read as WT yeast gro inh 3.0, PHOSPHO1 inh 52.9, TPT1 inh 29.8*, caTPT1 confirm 39.1* and RNase T1 counter 49.6*.
COC(=O)[C@H]1[C@H]2C[C@@H]3c4[nH]c5cc(OC)ccc5c4CCN3C[C@H]2C[C@@H](OC(=O)c2cc(OC)c(OC)c(OC)c2)[C@@H]1OC was read as Rtt109 Vps75 -3.5, TPT1 inh 41.4*, caTPT1 confirm 45.1* and RNase T1 counter 57.6*.
For O=C1CN(CC(=O)Nc2cccc(Cl)c2Cl)c2ccccc2N1 the results were WT yeast gro inh 10.4, Rtt109 Vps75 11.9, PHOSPHO1 inh 52.7, TPT1 inh 33.9*, Platelet DG rel 3.0, SKKanGAS inh 12.9, caTPT1 confirm 16.1 and RNase T1 counter 23.9*.
`Cc1c(C#N)c(O)[nH]c(=O)c1N=Nc1ccc(S(N)(=O)=O)cc1` gave Rtt109 Vps75 4.1, PHOSPHO1 inh -3.5, TPT1 inh 24.5*, Platelet DG rel -4.7, SKKanGAS inh 3.6, caTPT1 confirm 13.7 and RNase T1 counter 26.3*.
For O=C(OCC(=O)N1CCN(S(=O)(=O)c2ccc(Cl)cc2)CC1)C1CC1 the results were Rtt109 Vps75 -0.6.
`Cc1ccc(C)c(-n2sc3ccc(F)cc3c2=O)c1` gave Rtt109 Vps75 12.4.
Screening CC(=O)N1CCc2cc(N=NC3=C(O)CC(C)(C)CC3=O)ccc21 returned WT yeast gro inh -15.1, Rtt109 Vps75 27.7, PHOSPHO1 inh 23.6, TPT1 inh 26.8*, Platelet DG rel 1.6, SKKanGAS inh 12.2, caTPT1 confirm 46.2* and RNase T1 counter 56.9*.
For Cc1ccc2c(CC(=O)N(C)c3c(N)n(Cc4ccccc4)c(=O)[nH]c3=O)coc2c1 the results were Rtt109 Vps75 -6.3, TPT1 inh -1.6, Platelet DG rel -4.3 and SKKanGAS inh -1.0.
Screening NS(=O)(=O)c1ccc(CCNC(=O)c2ccccc2Cc2ccccc2)cc1 returned Rtt109 Vps75 -9.2, PHOSPHO1 inh -0.6, TPT1 inh -0.1, Platelet DG rel 2.6 and SKKanGAS inh 1.8.
